According to PubChem BioAssay:

Legend:
[1] = target: PEG-3 (UniProt Q6IN02); assay: Peg3 promoter luciferase inhibitors, potency, dose response, cell-based, HeLa, CREF/GAPDH counter-screen panel (AID 624167); conditions: CREF/GAPDH counter-screens; HeLa PEG-Prom luciferase reporter, overnight, run 1, dose range 1, at 100 µM (top of the series) unless noted
[2] = target: PEG-3 (UniProt Q6IN02); assay: as above; conditions: CREF/GAPDH counter-screens; HeLa PEG-Prom luciferase reporter, overnight, run 2, dose range 1, at 100 µM (top of the series) unless noted
[3] = system: Rat fibroblasts (CREF); assay: as above; conditions: CREF/GAPDH counter-screens; run 1, dose range 1, at 100 µM (top of the series)
[4] = system: Rat fibroblasts (CREF); assay: as above; conditions: CREF/GAPDH counter-screens; run 2, dose range 1, at 100 µM (top of the series)
[5] = target: Tumor necrosis factor receptor superfamily member 10B (Homo sapiens) (UniProt O14763); assay: caspase-8 TRAIL sensitization, hit retest, confirmation, cell-based, NB7+caspase-8, with/without TRAIL, luminescence panel (AID 651596); conditions: NB7 neuroblastoma + caspase-8, TRAIL sensitization, luminescence viability, with TRAIL, mean of runs, at 10 µM, stronger effect = higher value
[6] = as above; conditions: NB7 neuroblastoma + caspase-8, without TRAIL, luminescence viability, without TRAIL, mean of runs, at 10 µM
[7] = inhibitors of PAF-induced NFkB signaling in CF airway cells, dose response, cell-based, uHTS hits, panel, cytotoxicity readout (AID 624344); conditions: CF bronchial epithelial cells, PAF-induced NFkB reporter inhibition, with PAF, run 1; at 79 µM (top of the series) unless noted
[8] = as above; conditions: CF bronchial epithelial cells, PAF-induced NFkB reporter inhibition, with PAF, run 2; at 79 µM (top of the series) unless noted

Chain of Tumor necrosis factor receptor superfamily member 10B (Homo sapiens) (O14763 whole entry, looked up): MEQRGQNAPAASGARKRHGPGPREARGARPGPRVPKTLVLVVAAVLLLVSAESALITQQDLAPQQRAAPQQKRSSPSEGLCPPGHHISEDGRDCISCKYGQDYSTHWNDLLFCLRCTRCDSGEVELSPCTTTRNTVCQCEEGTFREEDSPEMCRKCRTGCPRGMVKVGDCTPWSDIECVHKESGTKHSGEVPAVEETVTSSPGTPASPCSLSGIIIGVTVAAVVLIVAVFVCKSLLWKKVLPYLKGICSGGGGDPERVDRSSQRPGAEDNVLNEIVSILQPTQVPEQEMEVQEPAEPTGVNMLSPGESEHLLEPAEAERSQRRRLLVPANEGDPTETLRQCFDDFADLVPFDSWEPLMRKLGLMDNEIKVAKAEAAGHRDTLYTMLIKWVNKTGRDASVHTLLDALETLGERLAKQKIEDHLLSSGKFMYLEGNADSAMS
Chain of PEG-3 (Q6IN02 whole entry, looked up): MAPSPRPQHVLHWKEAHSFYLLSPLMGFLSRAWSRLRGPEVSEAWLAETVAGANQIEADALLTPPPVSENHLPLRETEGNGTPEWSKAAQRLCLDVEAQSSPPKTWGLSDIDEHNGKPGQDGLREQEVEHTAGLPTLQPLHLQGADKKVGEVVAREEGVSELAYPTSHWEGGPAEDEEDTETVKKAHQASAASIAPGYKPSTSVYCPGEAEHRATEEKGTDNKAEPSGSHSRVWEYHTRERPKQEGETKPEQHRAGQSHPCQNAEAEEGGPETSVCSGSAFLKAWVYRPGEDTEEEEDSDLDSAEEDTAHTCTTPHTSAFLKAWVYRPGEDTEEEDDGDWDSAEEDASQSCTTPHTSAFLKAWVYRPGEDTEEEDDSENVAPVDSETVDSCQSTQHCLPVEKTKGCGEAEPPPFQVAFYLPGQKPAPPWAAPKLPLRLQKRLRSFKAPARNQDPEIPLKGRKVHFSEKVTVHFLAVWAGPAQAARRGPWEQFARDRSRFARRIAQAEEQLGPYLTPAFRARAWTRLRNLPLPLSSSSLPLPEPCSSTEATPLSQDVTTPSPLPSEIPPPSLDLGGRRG

SMILES	inhibition [1] [%]	inhibition [2] [%]	inhibition [3] [%]	inhibition [4] [%]	activity [5] [%]	activity [6] [%]	inhibition [7] [%]	inhibition [8] [%]
C/C(=N/NC(=O)c1cc(C2CC2)[nH]n1)c1cccs1	92.3	87.2	95.4	96.2	70.8	70.8	–	–
Fc1ccc(-c2nnc(NC3=NCCCCC3)o2)cc1	94.9	97.3	95.2	94	76	77.7	–	–
COc1cc(/C=N/O)ccc1OCc1ccc(C(=O)O)cc1	88.6	90.2	92	91.3	72.7	65.7	–	–
Cc1cc(Br)ccc1NC(=O)CNC(=O)Cn1ncc(Cl)c(Cl)c1=O	99.8	94.5	48.9	96.9	–	–	–	–
COc1ccc(NC(=O)c2cc(-c3ccccn3)nc3ccccc23)cc1S(=O)(=O)N(C)C	56.4	61.2	-4.8	-6.75	–	–	–	–
CCCCC(=O)NC(c1ccccc1)c1ccc2cccnc2c1O (stereo not given)	90.4	93.6	-26	-7.89	–	–	–	–
CCc1ccc(/C=C2\SC(=S)N(CCCC(=O)Nc3cc(C)on3)C2=O)cc1	80	87.3	29.1	27.4	–	–	–	–
Cc1ccccc1CNC(=O)C1CCCN(c2nnc(C)c3c(C)n(-c4ccccc4)nc23)C1 (stereo not given)	99	101	98.3	99.4	–	–	–	–
O=[N+]([O-])c1ccc(S(=O)(=O)c2ccccc2)nc1	99.3	101	99.3	98.6	–	–	–	–
CC(=O)CSc1ccc(-c2nc3cc(C)c(C)cc3[nH]2)cn1	102	101	95.4	95.4	89.6	88.5	–	–
Cc1ccccc1OCC(O)CNC1CCC(NCC(O)COc2ccccc2C)CC1 (stereo not given)	94.1	95.8	98.1	97.9	94.4	99.8	–	–
O=C(Nc1ccccc1)c1nc[nH]c1C(=O)NCCCCCCNC(=O)c1[nH]cnc1C(=O)Nc1ccccc1	-14.1	24.2	-4.97	-1.9	–	–	–	–
O=C(c1ccco1)N1CCN(C(c2ccccc2Cl)c2nnnn2Cc2cccs2)CC1 (stereo not given)	63	44.9	-23.5	-17.6	–	–	–	–
C(=Cc1cnc2ccccc2n1)c1ccc2c(c1)OCO2	94.6	98.4	95.9	95.7	92.9	92.6	–	–
CN(C)c1ccc(Nc2nc(N)c3ccccc3n2)cc1	97.9	99.2	97.2	98	95.9	95.8	–	–
O=C(O)c1ccc(N/N=C/c2ccc3c(c2)OCO3)cc1	98	102	67.2	62.5	–	–	–	–

SMILES	inhibition [1] [%]	inhibition [2] [%]	inhibition [3] [%]	inhibition [4] [%]	activity [5] [%]	activity [6] [%]	inhibition [7] [%]	inhibition [8] [%]
O=C(CN1C(=O)c2ccccc2S1(=O)=O)c1ccc2c(c1)OCCCO2	98.1	98.8	99.7	99.4	95.4	94.1	–	–
CCCCCCCNC(=O)C1(CC2CC(c3cccc(Br)c3)=NO2)CCNCC1 (stereo not given)	99.6	101	99.7	99.2	60.5	98.4	–	–
O=C(CNCCC1=CCCCC1)Nc1ccc(N2CCCCCC2)cc1	102	102	99.4	100	–	–	–	–
O=C(Nc1nc2ccccc2[nH]1)c1ccccc1F	97.3	98.3	98.8	99.2	–	–	–	–
Cc1cccc(C)c1NC(=O)c1nc(S(=O)(=O)Cc2ccccc2)ncc1Cl	102	101	99.2	99	–	–	–	–
CCc1ccc(/C=C2\SC(=S)N(CCCC(=O)NC3=NCCS3)C2=O)cc1	96	77.5	0.087	7.65	–	–	–	–
COc1ccc(/C=C2/CCCC(CN(C)C)C2=O)cc1 (stereo not given)	99.5	98.8	95.5	68.5	–	–	–	–
CCC(c1ccc(O)c(O)c1)C(CC)c1ccc(O)c(O)c1 (stereo not given)	102	101	100	97.1	–	–	–	–
Cc1ccc(-c2cc3c(N=O)c4ccccc4c-3n[nH]2)cc1	75.1	86.7	87.3	78.5	–	–	–	–
CN[C@H]1C[C@H]2c3[nH]c4ccc(-c5ccc(OC)cc5)cc4c3CCN2C(=O)[C@H]1[C@H](C)O	102	98.8	96	99.6	–	–	–	–
CCOC(=O)c1cnc(Nc2nc3ccccc3o2)nc1C	85.5	81.8	92	93	92.1	91.1	–	–
CC(=O)Nc1ccc(NC(=O)c2nc(S(=O)(=O)Cc3cccc(C)c3)ncc2Cl)cc1	102	97.4	100	100	56.4	99.4	76.1	85.4
COc1ccc(OCc2cccc(C(=O)O)c2)cc1	98.7	102	90.9	89.6	62.9	55.2	–	–
CN(C)c1ccc(NC(=S)c2ccccn2)cc1	93.1	85.4	94.4	96.1	–	–	–	–
COC1=CC(=O)c2c(ccc3ncnc(N)c23)C1=O	102	99	101	100	–	–	–	–
